# SW480 rereplic: A quantitative high throughput screen for small molecules that induce DNA re-replication in SW480 colon adenocarcinoma cells; SW480 DNA re-replication, Hoechst DNA content imaging, 48 h; Potency, µM (series often up to 46.1 µM), for the others: top-dose re-replication activation, hits mostly activators; 340,000 tested, 1.8% active; AID 624297, 2012; further: potency means the concentration at half of the fitted maximal effect; % of control where 0% means no effect; nearly all actives have a fitted effect of over 55% in size
#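 Treated cells incubate 48 hr (37 C, 5% CO2), are stained 40 min with Hoechst, and nuclear fluorescence is enumerated; a rise in nuclei with high DNA signal marks re-replication.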
# RORgamma inh: qHTS for inhibitors of ROR gamma transcriptional activity; Potency, µM (series often up to 53.6 µM), inactives show at the highest dose activity change, negative = inhibition, actives largely listed as inhibitors; 310,000 tested, 5.4% active; Drosophila S2 Gal4-RORgamma UAS-luciferase reporter, 20 h; AID 2551, 2010; further: potency means the concentration at half of the fitted maximal effect; on the % scale 0 is the no-effect control and ±100 the full control effect; nearly all actives have a fitted effect of over 60% in size
# Target sequence (P51450 whole entry, looked up, the tested form may be a part): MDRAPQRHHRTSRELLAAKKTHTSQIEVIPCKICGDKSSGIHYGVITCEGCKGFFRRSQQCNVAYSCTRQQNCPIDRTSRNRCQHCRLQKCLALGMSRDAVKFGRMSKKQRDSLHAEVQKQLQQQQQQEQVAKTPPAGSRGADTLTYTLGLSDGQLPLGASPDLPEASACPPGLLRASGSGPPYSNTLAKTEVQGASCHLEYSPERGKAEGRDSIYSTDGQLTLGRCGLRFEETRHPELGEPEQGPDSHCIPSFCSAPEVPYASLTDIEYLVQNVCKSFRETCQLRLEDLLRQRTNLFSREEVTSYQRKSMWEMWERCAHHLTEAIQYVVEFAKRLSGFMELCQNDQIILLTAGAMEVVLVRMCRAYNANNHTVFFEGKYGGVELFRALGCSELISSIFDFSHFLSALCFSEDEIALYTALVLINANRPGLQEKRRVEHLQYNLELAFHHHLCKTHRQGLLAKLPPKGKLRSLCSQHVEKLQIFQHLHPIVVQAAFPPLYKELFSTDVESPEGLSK
#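 Compounds are pin-transferred onto Drosophila Schneider cells expressing a copper-inducible Gal4–ROR gamma transactivation domain fusion. After 1 hr, copper sulfate is added to 700 uM final; luciferase is read 20 hr later.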
# MCF10A rereplic: A quantitative high throughput screen for small molecules that induce DNA re-replication in MCF 10a normal breast cells | Potency, µM (highest dose often 46.1 µM), for the others: at the highest dose activity, positive = re-replication, actives largely listed as activators | AID 624296, 2012 | MCF 10A DNA re-replication, Hoechst nuclear intensity, 48 h | 350,000 tested, 2.9% active; further: potency means the concentration at half of the fitted maximal effect; % of control where 0% means no effect; nearly all actives have a fitted effect of over 50% in size
# Gal4-VP16 FLuc: VP16 counterscreen qHTS for inhibitors of ROR gamma transcriptional activity. Drosophila S2 Gal4-VP16 UAS-luciferase, luminescence, 20 h. Potency, µM (series often up to 53.6 µM), without a hit: at the highest dose activity, negative = inhibition, most hits filed as inhibitors. 310,000 tested, 3.5% active;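 further: Gal4-VP16 expression switched on by copper sulfate through the metallothionein promoter; potency means the concentration at half of the fitted maximal effect; on the % scale 0 is the no-effect control and ±100 the full control effect; nearly all actives have a fitted effect of over 50% in size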
# IL-1B inflam inh: qHTS for Inhibitors of Inflammasome Signaling: IL-1-beta AlphaLISA Primary Screen. THP-1 LPS/ATP IL-1B secretion, AlphaLISA, 16 h; hits give low values. activity change, % at 57.5 µM. 360,000 tested, 4.7% active. AID 743279, 2014; in the data active means activity change below about -50%; inconclusive means mostly about -30% to -49%; further: on the % scale 0 is the no-effect control and ±100 the full control effect
#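 Secreted IL-1B measured by AlphaLISA bead assay after 16 h compound exposure of THP-1 cells; compounds (final up to 57.5 uM) added 1 h before LPS (250 ng/mL) and ATP (1.25 mM) stimulation; lower signal means less secretion.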
# * = called active by the depositor; ? = inconclusive; nt = no result shown; [ ] = another dose, or the depositor's remark. Compounds with a hit are over-represented: about 11% of the library has one in this group of screens. Unless noted, the call rests on the fitted dose curve; in most records, active means well fitted curve in the direction sought with a large enough effect; inconclusive means small, poorly fitted or top-dose-only effect, or another doubt; inactive means no such curve, though single readings can be large; an effect the other way counts as inactive or inconclusive.
SMILES,SW480 rereplic,RORgamma inh,MCF10A rereplic,Gal4-VP16 FLuc,IL-1B inflam inh
Cc1ccc(C(=O)NC(=S)Nc2cc(C(F)(F)F)ccc2Cl)cc1,?,10µM*,9.2µM*,-17%,5
CCCC[C@@H]1CNC(=S)N1CCCc1cc(OC)c(OC)c(OC)c1,-32%[9.22 µM],8.9µM*,-1%,?,-4
Cc1cc(N2CCN(C)CC2)nc2ccc(NC(=S)N3CCCCCC3)cc12,14%,23%,?,9%,-5
COc1ccc(/C=N/Nc2nc(N3CCCC3)nc(N3CCCC3)n2)c(OC)c1OC,1%,7.9µM*,?,-16%,21
O=C(N/N=C/c1cccc(Br)c1)c1ccc(Br)cc1,20%,?,11%,1%,-14
CC12CCC(C[N+](C)(CCC[N+](C)(C)C)C1)C2(C)C (configuration not stated),1%,2%,-9%,5%,nt
Cc1ccccc1-c1ccc(CN2C(C(C)C)C(=O)N(Cc3cn(CCC4OCCO4)nn3)CCS2(=O)=O)cc1 (configuration not stated),nt,nt,nt,nt,-57*
COc1ccc(CNc2nc(-c3ccc(C(=O)N(C)C)cc3)nc3ccccc23)c(OC)c1,nt,?,nt,-5%,nt
Cc1cccc(-n2c(=S)[nH]c3c(oc4ccccc43)c2=O)c1,-7%,2.8µM*,8%,4.5µM*,0
Cc1ccc(N2C(=O)N(CC(=O)Nc3cccc(Cl)c3)C(=O)C2C)cc1 (configuration not stated),-13%,nt,2%,nt,-61*
COC(=O)c1cncn1Cc1ccccc1,0%,nt,-2%,nt,12
CC(C)[C@H](CN1CCC[C@H]1CN1C(N)=NC[C@@H]1Cc1ccccc1)N1C[C@@H](Cc2ccccc2)N(CCc2ccc(Cl)c(Cl)c2)C1=N,21%,nt,?,nt,?
COc1ccc(Nc2nnc(SCC(=O)NC3CCCC3)s2)cc1,nt,nt,nt,nt,7
Cc1ccc(NS(=O)(=O)c2cc3c4c(cccc4c2)C(=O)NC3=O)cc1C,28%,?,15µM*,?,-20
COc1ccccc1/C=C/C=N/n1c(C2CCCCC2)n[nH]c1=S,1%,1.4µM*,?,2.5µM*,-3
Cc1cccc(NC(=S)N(CCN(C)C)Cc2cc3cccc(C)c3[nH]c2=O)c1,?,-11%,3%,-6%,?
Cc1cccc(/C=N/NC(=O)c2ccc(F)cc2)n1,?,7.1µM*,-1%,?,43
CCN(CC)CCn1c2c(c(SCC(=O)Nc3cccc4ccccc34)nc1=O)CCC2,52%,nt,-1%,nt,-90*
S=C1NC[C@H](Cc2ccccc2)N1CCc1cccc2ccccc12,-10%,1µM*,-9%,5.6µM*,-6
O=C(O)c1ccccc1NC(=S)NC(=O)c1sc2ccccc2c1Cl,0%,7%,10%,10%,3
C/C=C/c1cccc(-c2nc(C(=O)NC3CCC3)cc3c2[C@H](CCO)N(S(=O)C(C)(C)C)C3)c1 (some centres not stated),nt,nt,nt,nt,-19
O=[N+]([O-])c1cc2c(cc1[N+](=O)[O-])OCCOCCOCCOCCO2,?,-19%,14%,-9%,-86*
COc1cccc(NC(=S)NC(=O)/C=C/c2ccc(F)cc2)c1,?,7.1µM*,-3%,?,?
CCN(CC)CCCn1c2c(c(SCC(=O)Nc3cc(C)cc(C)c3)nc1=O)CCC2,nt,nt,nt,nt,-57*
CNC(=O)c1ccccc1,nt,8%,nt,2%,nt
SMILES,SW480 rereplic,RORgamma inh,MCF10A rereplic,Gal4-VP16 FLuc,IL-1B inflam inh
O=C(NCc1ccccc1)C1CCCN1C(=O)Nc1ccccc1[N+](=O)[O-] (configuration not stated),-70%,?,-4%,15%,0
Cc1ccc(OCCn2cc(/C(N)=N/O)c3ccccc32)cc1C,5%,-39%,9%,-29%,0
O=C(NCC1CCCO1)c1nn2c(C(F)(F)F)cc(-c3ccco3)nc2c1Cl (configuration not stated),19%,nt,16%,nt,-12
COc1ccc(-c2cc(-c3ccccc3)nc(SCC(=O)Nc3nccs3)c2C#N)cc1,-5%,-39%,?,-3%,68
CCOC(=O)c1c(-c2ccc(C)o2)csc1NC(=O)CN1CCC(C(N)=O)CC1,?,15%,?,-9%,-78*
Cc1cc(NC2CCCCC2)nc(NCc2ccccc2)n1,15µM*,?,?,?,-74*
COc1ccc2cc(CN(C)C(=O)CN3C(=O)NC4(CCCC4)C3=O)ccc2c1,nt,nt,nt,nt,-15
CN(C)CCCN(C(=O)COc1ccc(Cl)cc1)c1nc2cc3c(cc2s1)OCO3,?,11µM*,9%,?,-100*
COc1ccc(OC)c(-c2cc(C3CCN(c4ncccc4[N+](=O)[O-])CC3)[nH]n2)c1,7%,?,18%,-19%,?
COc1ccc(/C=N/Nc2cc(N3CCCC3)nc(N3CCCC3)n2)cc1,9.2µM*,13µM*,18µM*,-5%,-91*
C=C(C)C(O)/C=C/c1ccc(C(F)(F)F)cc1 (configuration not stated),nt,-16%,nt,2%,nt
COC(=O)C(Nc1ccccc1Cl)(c1cc(C)c(O)c(C)c1)C(F)(F)F (configuration not stated),-2%,0%,?,-27%,5
CCNC(=O)/C=C/c1cccc(Br)c1,-4%,22%,-2%,14%,nt
CCCCn1c(/C=C/c2ccco2)nc2ccccc21,nt,13µM*,4%,?,0
Cc1cc(C)nc(N2CCC(C(=O)NC3CCCc4ccccc43)CC2)n1 (configuration not stated),-6%,-19%,5%,0%,0
COc1ccc(NC(=O)c2ccc([N+](=O)[O-])o2)cc1,2.6µM*,nt,16µM*,nt,-96*
Oc1[nH]c(=S)sc1/C=C1\C(c2ccccc2)=Nc2ccccc21,8%,26%[10 µM],?,-13%,-26
CC1=CC(=O)N(c2cccc3c(N4C(=O)C=C(C)C4=O)cccc23)C1=O,13µM*,nt,?,nt,-81*
Cc1cc(NC(=O)c2ccccc2NS(=O)(=O)c2c(C)c(C)cc(C)c2C)no1,9.2µM*,4%,12µM*,-6%,24
